We go through 47 sequences from article PMC7819943, “Rice protein-binding microarrays: a tool to detect cis-acting elements near promoter regions in rice”.

Over roughly 68,000 sequences, “fluorescence intensity (a.u.)” has its median near 9,100; the highest 2% begin near 16,000. The sample holds the highest values, similar sequences and a random draw of the others, so the mix is not that of the screen.

Sequence of OsWRKY34 (Q0JBA9 entry or part of it): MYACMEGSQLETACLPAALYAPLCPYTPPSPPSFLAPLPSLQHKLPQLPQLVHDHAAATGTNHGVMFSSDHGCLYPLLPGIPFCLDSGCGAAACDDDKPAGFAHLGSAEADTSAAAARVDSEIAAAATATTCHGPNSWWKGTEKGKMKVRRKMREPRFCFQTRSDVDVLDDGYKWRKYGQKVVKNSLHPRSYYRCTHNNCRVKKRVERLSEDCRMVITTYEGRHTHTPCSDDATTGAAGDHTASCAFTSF

This experiment has as its target OsWRKY34 (Oryza sativa, UniProt Q0JBA9 1-250). As to the kind of experiment: protein-binding microarray (RPBM); PBS, 2% BSA, 51.3 ng/ul salmon testes DNA, 50 uM zinc acetate, 200 nM TF, 25 C, 1 h; high values mean tight binding. Conditions: protein: recombinant; tags: N-terminal polyhistidine and DsRed monomer fusion (pET32a); label: CyDye5-dUTP incorporated in the synthesized complementary strand; 3' TTTTT single-stranded linker to array surface; dsDNA, one strand shown. In short, it runs like this:
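Per-feature fluorescence intensity (arbitrary units), read on an Axon 4000B scanner, is the binding signal. Transcription factors carrying an N-terminal polyhistidine tag and DsRed fusion were expressed in E. coli BL21-CodonPlus and purified on Ni–NTA. A custom Agilent array, made double-stranded by primer extension with Cy5-dUTP and blocked with 2% BSA, was incubated with 200 nM protein in PBS, 2% BSA, salmon testes DNA and 50 µM zinc acetate at 25 °C for 1 h and then washed.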
Consider “CACATATCGTTTAAATTTTCGACTTGACCGTTTTTCAATTCGGAGTCACCTAGTGCAG”, for which the binding signal is 9550 fluorescence intensity (a.u.).
“CGTTGACTTTTTAGCACATGTTTGACCGTTCGTCTTATTCCGGAGTCACCTAGTGCAG”: the binding signal is 29000 fluorescence intensity (a.u.).
Regarding “GGCTGGTTTGGTTTGTGGCTAAAATTGGCCTTACCAATTTCGGAGTCACCTAGTGCAG”, the binding signal is 10500 fluorescence intensity (a.u.).
Turning to “CCTTTTGTTTTTGGGGCTTGTAGTTTTTGGAAATTTGGGGCGGAGTCACCTAGTGCAG”, the binding signal is 18300 fluorescence intensity (a.u.).
Regarding “GTTTATAAACTTAGTCAAACTTGAAACAGTTTGACTTTGACGGAGTCACCTAGTGCAG”, the binding signal is 12400 fluorescence intensity (a.u.).
In the case of “TGTTCTCTCCTGCCTCCACACTTTCTGGCACGGTACAAAACGGAGTCACCTAGTGCAG” it was 8370 fluorescence intensity (a.u.).
Take “TGCGCCATCTTTTGTCGTCCCGAGGGGATGGGCGGGGTTGCGGAGTCACCTAGTGCAG”: the binding signal was 16400 fluorescence intensity (a.u.).
Then “GAGATATCGTTGACTTTTAGCATAACATAGACCATTCAGCCGGAGTCACCTAGTGCAG”, with 18300 fluorescence intensity (a.u.); and “CCCCACATTTTCTTTCACCTTCTCTTCCATTCCACCTCTCCGGAGTCACCTAGTGCAG”, with 10100 fluorescence intensity (a.u.); and “TGGTTGAATTCTGGTTCGGGTATCCTCAATTTCGGGGTTTCGGAGTCACCTAGTGCAG”, with 17700 fluorescence intensity (a.u.).
For the sequence “CAGTGTCCGTTTTCTCCGACAAACTCGGCGTGGCCACAGTCGGAGTCACCTAGTGCAG”, the binding signal was 9840 fluorescence intensity (a.u.).
In the case of “TGTCCGCCACGCTCTCGCCATCTGCCTGTACCACTAATCTCGGAGTCACCTAGTGCAG”, the binding signal was 22500 fluorescence intensity (a.u.).
Regarding “TAAGCACAGTTGACTTTTTTTTTGGTGTGTTCCGGTGTATCGGAGTCACCTAGTGCAG”, the binding signal was 20900 fluorescence intensity (a.u.).
For “TTTTATAATATGTTATTGTAGCAGTTTTTGTGAGCTATTACGGAGTCACCTAGTGCAG”, the binding signal was 8100 fluorescence intensity (a.u.).
“TTTGATCTTGTGGTGGTTTGGGTGATCGGTGGCGATGGGGCGGAGTCACCTAGTGCAG”: the binding signal is 11000 fluorescence intensity (a.u.).
On to “ATAGCCAACTATTACTTTTAAATTATTTATAGTCAAATTTCGGAGTCACCTAGTGCAG”, for which the binding signal is 9190 fluorescence intensity (a.u.).
Take “ATTTTCAAAATATTTGACACTGTTGACTTTTTAGTACATACGGAGTCACCTAGTGCAG”: the binding signal was 9840 fluorescence intensity (a.u.).
Then “GGTGACTGATAATTATTATTTTCTTTGTTTCACATTATACCGGAGTCACCTAGTGCAG”, with 14200 fluorescence intensity (a.u.).
Turning to “GACGGCGCCCTGCGGCTTCGGTTGCGGGGTGGGTGGTGGCCGGAGTCACCTAGTGCAG”, the binding signal was 10300 fluorescence intensity (a.u.).
For “TTTCAAAATATTTGACACCGTTGACTTTTTAACACATGTTCGGAGTCACCTAGTGCAG”, the binding signal was 17900 fluorescence intensity (a.u.).
Then “CGGTTTGGGCTCTTTTGGCTGTTCCATGGCGACGAGGCGCCGGAGTCACCTAGTGCAG”, with 8320 fluorescence intensity (a.u.).
As for “GCGGCGGTGGGGATGGGGATAGGGCGGCGGCGGCGGATGGCGGAGTCACCTAGTGCAG”, the binding signal is 13600 fluorescence intensity (a.u.).
As to “CTACTATCATATTTTTTAATAGATGACTCCGTTGACTTTTCGGAGTCACCTAGTGCAG”, the binding signal is 16800 fluorescence intensity (a.u.).
With “GGGGTAATTTCTCTGTGTTTTGAGTTGAGGGAGATAATTCCGGAGTCACCTAGTGCAG”, the binding signal was 16900 fluorescence intensity (a.u.).
Then “CCTACACACGAAACCTCCGCGCCTCATCCGGGCTTCGCGACGGAGTCACCTAGTGCAG”, with 10600 fluorescence intensity (a.u.); and “TGTACTTCAAAAATTTACTTTACCGTGTGTTTTATTTTTTCGGAGTCACCTAGTGCAG”, with 9650 fluorescence intensity (a.u.); and “TTCGGTTTTTCTCTTCATCATTTCTCTTTATTTCTTTCTCCGGAGTCACCTAGTGCAG”, with 9290 fluorescence intensity (a.u.).
In the case of “TACTTCCTTTGTCCCTAAATATTTGATGCCGTTGACTTTTCGGAGTCACCTAGTGCAG”, the binding signal is 23900 fluorescence intensity (a.u.).
With “ATATACTACCTCCATATTTTAATGTATGACGCCGTTGACTCGGAGTCACCTAGTGCAG”, the binding signal is 8860 fluorescence intensity (a.u.).
As for “ATTTGATCCTCTTTTTTCAACTTTGCTTATTTGACCCTTCCGGAGTCACCTAGTGCAG”, the binding signal was 11100 fluorescence intensity (a.u.).
In the case of “AGGTGGTGGTGGAGGTGGAGGTGGCGGTGGAGGTGGAGGGCGGAGTCACCTAGTGCAG”, the binding signal was 38600 fluorescence intensity (a.u.).
On to “TACCCTTTTTTTGGGTAGGGTGGGTTGGATTTATTTATTTCGGAGTCACCTAGTGCAG”, for which the binding signal was 12300 fluorescence intensity (a.u.).
In the case of “TGGTCAAGCCCTTTTTGATCTTTTTTTTTCTGTCTCATGCCGGAGTCACCTAGTGCAG”, the binding signal is 9610 fluorescence intensity (a.u.).
On to “TATTGGTTTTTGTTTCTGGTGCCACGTCTGCGGCCAAAAACGGAGTCACCTAGTGCAG”, for which the binding signal is 9220 fluorescence intensity (a.u.).
With “TTTTTTTTCTGTTAGTACTGTTTTTGGTCCAAACATCTTTCGGAGTCACCTAGTGCAG”, the binding signal is 8180 fluorescence intensity (a.u.).
Turning to “GCTCTAACACACCTTCATCATGCATGCATATGTGCTATTTCGGAGTCACCTAGTGCAG”, the binding signal was 8080 fluorescence intensity (a.u.).
In the case of “GGTGCTTGTTTAATCAAAGCTTGCTATTTGGTACTTTTTTCGGAGTCACCTAGTGCAG”, the binding signal was 8940 fluorescence intensity (a.u.).
Regarding “GGATTTTGACTTTTTACTTGCACTGTTTGACTATTCGTCTCGGAGTCACCTAGTGCAG”, the binding signal was 18600 fluorescence intensity (a.u.).
In the case of “TTGTGTTTGGGCGGGAGAATTTTTGGGGATAGATTTGCGCCGGAGTCACCTAGTGCAG” it was 18500 fluorescence intensity (a.u.); in that of “ACGTTGGATTGGTGGTGGACGGGCGCGATGGGTTGGGGTGCGGAGTCACCTAGTGCAG”, 9930 fluorescence intensity (a.u.).
Then “ATATATATATATATATATATATATATATATAATCTCTCCTCGGAGTCACCTAGTGCAG”, with 9910 fluorescence intensity (a.u.).
For “TATTTTATCTCACTGGCTATTTCCTATGATTATTTATTTCCGGAGTCACCTAGTGCAG”, the binding signal is 11400 fluorescence intensity (a.u.).
As for “CGTTCTCTCTCTCCTAGAACCACAGTTCAACCACTGTTTCCGGAGTCACCTAGTGCAG”, the binding signal is 8580 fluorescence intensity (a.u.).
On to “GCGCTGTGGTCCCGGCGCCGGCAGTGGTTGCTTCTGCGCGCGGAGTCACCTAGTGCAG”, for which the binding signal was 8560 fluorescence intensity (a.u.).
Then “TGTCTCAACAACAAGCTCTGTGTGCTGCAGTGTCATTCCACGGAGTCACCTAGTGCAG”, with 8160 fluorescence intensity (a.u.); and “GGCGGTGGGTGGGTGGAGCCGTGGAGGGATGGAGGGAGGGCGGAGTCACCTAGTGCAG”, with 37900 fluorescence intensity (a.u.).
Then “GACCCCTCCGACCGCTACGCCAACCACAACACCGTCTTCTCGGAGTCACCTAGTGCAG”, with 9430 fluorescence intensity (a.u.).
